# aSyn rescue: qHTS of alpha-syn Inhibitors; Yeast expressing alpha-synuclein, growth rescue, BacTiter-Glo, 24 h; Potency, µM (highest dose often 46.1 µM), most hits filed as activators; 370,000 tested, 0.14% active; AID 652106, 2013; also: nearly all actives have a fitted effect of over 65% in size
#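 Screening used galactose-induced yeast with toxic alpha-synuclein levels, exposed to compound for 24 hr at 30 deg C. Cell growth, read with BacTiter-Glo luminescence, gave the measured signal.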
# FUS yeast rescue: qHTS for Suppressors of FUS Proteinopathy: Primary screen using FUS-linked yeast assay; S. cerevisiae FUS-expressing, growth rescue, OD600, 24 h; Potency, µM (highest dose often 76.6 µM), actives largely listed as activators; 390,000 tested, 0.24% active; also: nearly all actives have a fitted effect of over 55% in size
#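 Cultures pregrown in 2.5% raffinose medium are shifted to minimal medium containing 2% galactose to express toxic FUS. Compounds are tested at several concentrations. After 24hr at 30C, growth is quantified at 600 nm absorbance.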
# Glioma ERSR ind: qHTS for Inducers of the Endoplasmic Reticulum Stress Response (ERSR) in Human Glioma: qHTS; U87-MG GRP78 promoter luciferase reporter, 16 h; Potency, µM, usual class: activators; 420,000 tested, 0.02% active; also: series mostly up to about 76 µM; nearly all actives have a fitted effect of over 35% in size
#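 Stably transfected U87-MG glioma cells carrying a GRP78-based luciferase sensor; 16 h compound incubation. Luminescence end-point read 10 min after Bright-Glo addition at room temperature.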
# Abeta yeast res: qHTS for compounds that reverse cellular toxicity of Amyloid beta (A-beta) peptide in yeast: Primary Screen; yeast expressing A-beta42, growth rescue, OD600, 48 h; response scale: 0% DMSO, 100% iron-clioquinol control; Potency, µM (highest dose often 46.1 µM), actives largely listed as activators; 410,000 tested, 0.063% active; AID 1347071, 2019; also: nearly all actives have a fitted effect of over 55% in size
#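 Yeast growth medium received pinned compounds, then yeast cells expressing toxic A-beta were added; plates incubated at 30 C for 48 hr. Growth read as absorbance at 600 nm, normalized to DMSO and equimolar FeCl3 plus clioquinol controls.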
# MBNL1 CUG block: qHTS Assay for Inhibitors of MBNL1-poly(CUG) RNA binding. Muscleblind-like protein 1 (Homo sapiens), Q9NR56. TR-FRET MBNL1-His/biotin-(CUG)12 binding, 665/545 ratio. Potency, µM (doses to about 57.5 µM), most hits filed as inhibitors. 280,000 tested, 0.036% active. AID 2675, 2010; active = well fitted inhibition curve with a large enough effect in the signal ratio, with a control signal flat, not every such curve was filed as active; inconclusive = small, poorly fitted or top-dose-only effect, or effect the other way, or a change in a side signal; inactive = no such curve, though single readings can be large or run the other way; the % refers to the signal ratio
# Target sequence (Q9NR56 whole entry, looked up): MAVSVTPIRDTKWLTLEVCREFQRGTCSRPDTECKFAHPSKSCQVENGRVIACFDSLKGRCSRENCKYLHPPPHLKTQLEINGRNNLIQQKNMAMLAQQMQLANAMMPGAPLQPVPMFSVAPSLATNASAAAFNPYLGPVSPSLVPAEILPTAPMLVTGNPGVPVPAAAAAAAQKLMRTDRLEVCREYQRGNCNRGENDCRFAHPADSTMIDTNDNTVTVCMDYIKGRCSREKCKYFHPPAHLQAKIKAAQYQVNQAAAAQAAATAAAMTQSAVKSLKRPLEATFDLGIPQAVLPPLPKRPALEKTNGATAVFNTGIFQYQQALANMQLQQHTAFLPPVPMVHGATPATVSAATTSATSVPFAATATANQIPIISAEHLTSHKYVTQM
#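 Ratiometric TR-FRET (665 over 545 nm, excitation 340 nm) tracks disruption of MBNL1-His/biotin-(CUG)12 complex after 60 min at room temperature, with compounds at 92 nM to 58 uM final.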
# TDP-43 yeast inh: qHTS of TDP-43 Inhibitors; TDP-43 expressing yeast growth rescue, BacTiter-Glo, 24 h; Potency, µM (doses to about 46.1 µM), hits mostly activators; 410,000 tested, 1.8% active; AID 652104, 2013; also: nearly all actives have a fitted effect of over 50% in size
#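 Galactose-induced TDP-43 yeast, OD600=0.02, compound pinned; 24 hr, 30 deg C; BacTiter-Glo luminescence for growth. Inhibitors of TDP-43 toxicity read as activators.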
# A number is an active result; – = inactive; ? = inconclusive; · = no result given. Most compounds without a hit are left out; they make up all but 2% or so of the library. Unless noted, calls follow the shape of the dose curve; as a rule, active = well fitted curve in the direction sought with a large enough effect; inconclusive = small, poorly fitted or top-dose-only effect, or another doubt; inactive = no such curve, though single readings can be large; an effect the other way counts as inactive or inconclusive.
SMILES,aSyn rescue,FUS yeast rescue,Glioma ERSR ind,Abeta yeast res,MBNL1 CUG block,TDP-43 yeast inh
COc1ccc(C2=CC(=O)CC(c3ccc(F)cc3)C2)cc1 (configuration not stated),–,–,–,–,·,16µM
Cc1nc2c(-c3ccc(Cl)cc3)cnn2c(N)c1-c1ccc(F)cc1,–,–,–,–,–,–
COc1cc(C=O)c(Br)cc1OCC(=O)NCCc1ccccc1,–,–,–,–,–,–
O=C(NCCSc1c[nH]c2ccccc12)c1ccc(Br)o1,–,–,–,–,–,18µM
O=C(CSc1nnc(-c2cccnc2)n1-c1ccc(Cl)cc1)c1ccc(F)cc1,·,–,·,·,·,·
CCOc1ccc(-n2c(SCC(=O)Nc3ccc4cn[nH]c4c3)nnc2-c2ccncc2)cc1,·,–,·,·,·,·
CCOC(=O)c1[nH]c2ccccc2c1NC(=O)c1ccccc1OC,·,–,–,–,·,25µM
NNc1nc(-c2ccccc2)nc(-c2ccccc2)c1Br,–,–,–,–,·,22µM
O=C(CSc1nc2ccccc2c(=O)n1-c1ccc(Cl)cc1)NNC(=S)Nc1ccccc1,·,–,·,·,·,·
O=C(NCCN1Cc2ccccc2OC(c2ccccc2F)C1)c1cncs1 (configuration not stated),·,·,–,·,·,·
CSc1ccc(NC(=O)C2(C)CCN2C(=O)c2sccc2C)cc1 (configuration not stated),–,–,–,–,·,35µM
CN1CCCN(C(=O)C2CCCN(C(=O)c3ccc4c(c3)NC(=O)CS4)C2)CC1 (configuration not stated),·,–,·,·,·,·
CN1C(=O)c2cc(NS(=O)(=O)c3ccc(F)cc3)ccc2OC[C@H]2O[C@@H](CC(=O)NCC(F)(F)F)CC[C@@H]21,·,–,·,·,·,·
O=C(COC(=O)Cc1ccc(Br)cc1)Nc1ccc(Cl)cn1,–,–,–,?,·,11.2µM
Cc1cccc(Nc2ncc3c(n2)CC(c2ccco2)CC3=O)c1 (configuration not stated),–,–,–,–,–,?
CSc1nn(Cc2cccc(F)c2)c(N(C(C)=O)C(C)=O)c1S(=O)(=O)c1ccccc1,·,–,–,–,·,35µM
CCOC(=O)c1ccc(-c2ccc(C=O)o2)cc1,–,–,–,–,?,11.2µM
O=C(OCC(=O)C12CC3CC(CC(C3)C1)C2)c1ccc(O)cc1,–,–,–,–,·,11µM
Cc1ccc(CN2CCOc3ccc(CN4CCC(Oc5cccnc5)CC4)cc3C2)o1,·,·,–,·,·,·
O=[N+]([O-])c1cccnc1Sc1ccc(Br)cc1,–,–,–,–,·,13µM
Fc1ccccc1-c1nc(NCC2CC2)nc2ccsc12,–,–,–,–,·,22µM
COC(=O)c1ccccc1-c1cc(C)cc2c1OC(CNC(=O)c1occc1C)C2 (configuration not stated),·,·,–,·,·,·
CC1CCc2c(c3ccccc3n2C(=O)CCl)C1 (configuration not stated),–,–,–,–,–,2.8µM
COc1cc(C(O)c2nc(-c3ccccc3)cs2)ccc1F (configuration not stated),?,–,–,–,·,–
O=C(C[n+]1ccccc1Br)c1ccc(I)cc1,–,·,–,·,·,·
SMILES,aSyn rescue,FUS yeast rescue,Glioma ERSR ind,Abeta yeast res,MBNL1 CUG block,TDP-43 yeast inh
Cc1nc2c(-c3ccc(F)cc3)cnn2c(N)c1-c1ccccc1,–,–,–,–,–,13µM
CCOC(=O)c1c(-c2ccccc2)nnn1-c1nc(OCC)nc(N2CCCCC2)n1,–,–,–,–,?,22µM
CCC(NC(=O)C1CCCN(c2ncccn2)C1)c1ccccc1 (configuration not stated),·,–,·,·,·,·
COc1ccc2c(c1)CNC2CS(=O)(=O)NCc1ccc(F)cc1 (configuration not stated),·,–,·,·,·,·
Cc1ccc(C(=O)N/N=C/c2cccc(OC(=O)/C=C/c3ccco3)c2)cn1,–,–,–,–,–,–
Cn1c(-c2ccccc2)c(O)c(=O)c2ccccc21,·,·,–,·,·,·
CN(CCO)C(=O)c1cn(C2CCN(Cc3ccc4ccccc4c3)CC2)nn1,·,·,–,·,·,·
COC(=O)[C@]12C[C@H](CC(=O)N3CCOCC3)C(=O)N(CCc3ccc(OC)c(OC)c3)C1=C[C@H](C1CCCC1)O[C@@H]2C,·,–,·,·,·,·
Oc1ccc(-c2csc(Nc3ccccn3)n2)c(O)c1,–,–,–,–,–,20µM
COc1ccc(S[C@]2(C(=O)N3CCOCC3)CC(=O)N(C(=O)/C=C/c3ccccc3)[C@@H]2c2ccc(OC)cc2)cc1,·,–,·,·,·,·
Cc1ccc2oc(/N=C(\N)NC(=O)C3CC3)nc2c1,–,–,–,–,·,20µM
COc1ccc(C(=O)c2[nH]c(N)c(C(=O)c3ccccc3)c2-c2ccc(OC)c(OC)c2)cc1,·,–,·,·,·,·
CCSc1ncc(Cl)c(C(=O)Nc2nnc(CC)s2)n1,·,–,–,–,·,?
Cc1ccc(C(=O)CCNc2ccc(F)c(Cl)c2)o1,–,–,–,–,–,10µM
COc1ccc(N2CCN(C(=O)c3cc(NC(C)=O)c4c(c3)ncn4CCc3ccccn3)CC2)cc1,·,·,–,·,·,·
O=[N+]([O-])c1ccc(O/N=[N+](\[O-])N2CCCC2)c([N+](=O)[O-])c1,–,·,–,·,·,·
COc1ccc([C@@H]2[C@@H]3C(=O)N(C(C)(C)C)C(=O)[C@@H]3[C@]3(Cc4ccccc4)C(=O)N(c4ccc(Br)cc4)C(=O)N23)cc1,–,–,–,–,–,–
CC1CCCCC1NC(=S)Nc1ccc(SC(F)F)cc1 (configuration not stated),–,–,–,?,–,20µM
O=C(Nc1nc2ccccc2s1)C1c2ccccc2Oc2ccccc21,–,–,–,–,–,10µM
COCCC(=O)NCC1Cc2cc(Cl)cc(-c3ccc4[nH]ccc4c3)c2O1 (configuration not stated),·,·,–,·,·,·
Cc1ccccc1-c1cc2c(c(OC3CCOC3)c1)OCCN(C(=O)Cn1cccn1)C2 (configuration not stated),·,·,–,·,·,·
CCOC(=S)SCC(=O)Nc1nccs1,–,–,–,–,–,22.4µM
CCOC(=S)SCC(=O)Nc1nc(-c2ccccc2)cs1,–,·,?,–,–,?
CC(=O)c1cccc(Nc2cc(C)nc3nc(-c4ccccc4C)nn23)c1,·,–,–,–,·,11µM
CC1(C)S[C@@H]2[C@H](NC(=O)[C@H](N)c3ccccc3)C(=O)N2[C@@H]1C(=O)OCOC(=O)[C@@H]1N2C(=O)C[C@@H]2S(O)(O)C1(C)C,·,·,–,·,·,·
CCOC(=O)c1nnc(-c2cccs2)nc1NC(C)C,–,–,–,–,?,12.6µM

# From PubChem
